According to ChEMBL document CHEMBL3433997, “St. Jude Leishmania screening dataset” (2016):

Columns and labels:
Type in all cases: functional
[1] = biological target: Solute carrier family 2, facilitated glucose transporter member 1 (Homo sapiens) (UniProt P11166); experiment: ST_JUDE_LEISH: Cytotoxicity at 2uM final concentration against transgenic Leishmania Mexicana promastigotes LmGLUT1 that are glucose transport deficient and complemented with the human glucose transporter GLUT1. Activity is measured by DNA content using SYBR green in vitro
Solute carrier family 2, facilitated glucose transporter member 1 (Homo sapiens), sequence (P11166 whole entry): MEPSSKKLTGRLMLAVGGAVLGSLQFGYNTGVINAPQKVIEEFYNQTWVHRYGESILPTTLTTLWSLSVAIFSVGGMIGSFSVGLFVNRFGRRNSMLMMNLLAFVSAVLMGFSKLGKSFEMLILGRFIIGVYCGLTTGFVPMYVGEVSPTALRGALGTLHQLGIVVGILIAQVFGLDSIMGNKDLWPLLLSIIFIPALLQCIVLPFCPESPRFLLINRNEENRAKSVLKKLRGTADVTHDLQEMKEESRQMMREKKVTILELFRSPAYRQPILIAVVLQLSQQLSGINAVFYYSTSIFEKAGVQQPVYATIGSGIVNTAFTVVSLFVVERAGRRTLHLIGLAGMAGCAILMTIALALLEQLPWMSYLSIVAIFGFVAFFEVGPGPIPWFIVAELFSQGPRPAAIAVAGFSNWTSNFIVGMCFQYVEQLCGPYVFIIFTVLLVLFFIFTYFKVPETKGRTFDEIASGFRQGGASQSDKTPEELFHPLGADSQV

[2] = biological target: Hexose transporter 1 (Plasmodium falciparum) (UniProt O97467); experiment: ST_JUDE_LEISH: Cytotoxicity at 2uM final concentration against transgenic Leishmania Mexicana promastigotes LmPfHT that are glucose transport deficient and complemented with the Plasmodium falciparum hexose transporter. Activity is measured by DNA content using SYBR green in vitro
[3] = biological target: Glucose transporter (Leishmania mexicana) (UniProt O61059); experiment: ST_JUDE_LEISH: Cytotoxicity at 2uM final concentration against transgenic Leishmania Mexicana promastigotes LmGT2 that are glucose transport deficient and complemented with the L. Mexicana glucose transporter 2. Activity is measured by DNA content using SYBR green in vitro

Compound | inhibition [1] [%] | inhibition [2] [%] | inhibition [3] [%]
COc1ccc(CN(C)CCCOc2ccc(NC(=O)C=Cc3ccc(C(C)(C)C)cc3)cc2)cc1OC | 13.9 | 9.61 | 9.75
CCOc1ccccc1C=CC(=O)Nc1ccc2nc(N3CCN(C)CC3)cc(C)c2c1 | 5.87 | 2.96 | 4.24
COc1ccc(-c2ccc(Nc3cccc(S(=O)(=O)CCN4CCC(CCN(C)C)CC4)c3)nc2)cn1 | -2.17 | -1.68 | 1.63
O=[N+]([O-])c1ccc2c(-c3ccccc3)c(-c3ccccc3)n(O)c2c1 | 2.37 | 3.54 | 0.3
CC(=O)c1cccc(S(=O)(=O)NCCCNc2nc3cc(C)cc(C)c3cc2C#N)c1 | -0.68 | 1.78 | -1.77
CC(C)(C)c1ccc(C(=O)Nc2cccc(Nc3c(C(=O)NCc4cccc(C(F)(F)F)c4)cnc4c(O)cccc34)c2)cc1 | 10.1 | 8.9 | 9.37
CCn1c(-c2nonc2N)nc2c(-c3cccc(NC(=O)Nc4ccc(C#N)cc4)c3)ncc(OCCCN)c21 | 1.92 | -0.33 | 2.67
CN1C(=O)C(=NN=C(S)N2CCOCC2)c2ccccc21 | 23.4 | 63.9 | 12.7
Cc1ccc(C)c(Cn2c(N3CCC(C(=O)NCc4cccs4)CC3)nc3ccccc32)c1 | 3.18 | 4.2 | -0.43
COc1cc2c(cc1OC)-c1cc(=Nc3c(C)cc(C)cc3C)n(C)c(=O)n1CC2 | 0.22 | 2.72 | 0.49
COc1ccccc1N1CCN(Cc2cc(C(C)C)c(C)cc2O)CC1 | 3.59 | 6.3 | 0.93
Cc1cccc(-n2c(Nc3ccc(C)c(Cl)c3)nc3ccc(S(=O)(=O)NC(C)C(C)C)cc32)c1 (centres undefined) | 2.71 | 1.5 | -0.08
C[C@H](Cc1ccc(C[C@@H](C)NC[C@H](O)c2cccc(Cl)c2)cc1)NC[C@H](O)COc1ccccc1 | 1.99 | 1.95 | 3.59
CC(=O)Nc1ccc(C(=O)Nc2cccc(-c3ccc(-c4nc5cc(F)ccc5[nH]4)s3)c2)cn1 | 0.96 | 1.55 | 2.75
Cc1[nH]c(C)c(-c2ccc(-c3ccc(OC(F)(F)F)cc3)nc2)c(=O)c1Br | 9.71 | 8.43 | 8.85
CC(C)CNCc1cccc(-c2cccc(CNC3CCN(Cc4ccccc4)CC3)c2)c1 | 1.93 | 2.58 | 1.83
N#Cc1ccc2c(c1)CN(CCC1CCC(NC(=O)c3cc4cnccc4[nH]3)CC1)CC2 (centres undefined) | 5.36 | 3.42 | 3.7
COc1ccc2ncc(C#N)c(CCN3CCC(NCc4ccc5c(n4)NC(=O)CS5)CC3)c2n1 | 3.43 | 6.45 | 0.77
C=CCCCNCC(NCCCNc1cc(=O)c2ccccc2[nH]1)c1cc(Br)cc(Br)c1 (centres undefined) | -2.22 | -0.98 | 0.77
Cc1cccc2nc(-c3cccc(-c4cccc(CNCCCN5CCCC5=O)c4)c3)[nH]c12 | -0.74 | -0.59 | -1.17
Cn1cc(CN2CCC(OC(c3ccccc3)c3ccc(Cl)cc3)CC2)cn1 (centres undefined) | 4.78 | 1.66 | -0.63
CO/C(=C\C=C\c1cc2cc(Cl)c(Cl)cc2[nH]1)C(=O)NCCCN1CCN(c2cccc(O)c2)CC1 | 10.4 | 11.7 | 11.8
COc1cc(CCNc2nc(NCc3ccccc3-c3ccccc3)nc(N3CCC(N)CC3)n2)ccc1O | 4.17 | 0.92 | 2.4
Cc1cc(N2CCCC2)nc(Nc2ccc(NC(=O)c3ccco3)cc2)n1 | 0.47 | 3.07 | -0.1

Compound | inhibition [1] [%] | inhibition [2] [%] | inhibition [3] [%]
O=C1OC2(CCN(C(=O)c3ccc(-n4cnnn4)cc3)CC2)CN1Cc1ccc(Cl)c(Cl)c1 | 2.26 | 3.05 | 5.35
Cc1ccc(NC(=O)c2ccnc(N3CCN(c4ccncc4)CC3)c2)cc1F | 3.18 | 4.4 | 4.05
C=C[C@H]1CN(CCCCCCC)CC[C@H]1CCN(C)c1ccnc2ccc(OC)cc12 | 1.17 | 2.44 | 2.13
CC1CC(C)CN(CCCNc2ccc(C(=O)Nc3ccc(C(F)(F)F)cc3)cc2[N+](=O)[O-])C1 (centres undefined) | 3.92 | 0.64 | 1.47
Cc1cc(Nc2ccc(O)cc2)nc2cc(O)ccc12 | 3.16 | 1.93 | 3.51
O=C(/C=C/c1ccc(Cl)cc1)NCCCCCN1CCN(C(=O)C=Cc2ccc(Cl)c(Cl)c2)CC1 | 2.44 | 0.82 | -2.29
CCOc1ccc(-c2nonc2NC(=O)c2cccs2)cc1OCC | -0.24 | 1.17 | -0.56
COc1cccc2c(NN=Cc3cccc(F)c3)ccnc12 | 3.44 | 2.06 | 1.75
CCOc1ccc(S(=O)(=O)N(C)c2ccc(OCC(=O)Nc3nccs3)cc2)cc1 | 5.83 | 0.61 | 1.43
COc1ccccc1CCNc1ncc(F)c(N[C@@H](Cc2ccccc2)C(=O)NCCc2ccccc2)n1 | 0.53 | -0.37 | 0.24
COCc1nc(N)nc(N)c1-c1ccc(Cl)c(Cl)c1 | -0.03 | 0.2 | 0.08
Cn1cnc(CCNC(=O)c2ccc(-c3cccc(-c4nc5cc(C(F)(F)F)ccc5[nH]4)c3)cc2)c1 | 4.83 | 4.43 | 5.89
C/C=C/COc1ccc2ccccc2c1CNCCCCCCCCNCc1c(OC/C=C/C)ccc2ccccc12 | 16.7 | 7.28 | 1.19
O=C(Nc1cccc(F)c1)NC1CCN(CCCCCNC(=O)C2CC2c2ccc(Cl)c(Cl)c2)CC1 (centres undefined) | 0.44 | -0.11 | -1.31
O=S(=O)(Nc1cccc(CCN2CCCCC2CCN2CCCC2)c1)c1ccc(-c2ccccc2)cc1 (centres undefined) | 2.86 | -0.3 | -2.73
Cc1ccc(NC(=O)c2ccc3ncccc3c2)cc1OC1CCN(Cc2ccc(F)cc2)CC1 | 6.67 | 3.46 | 5.46
Cc1cccc(OCCCCON2C(=N)N=C(N)NC2(C)C)c1C | 0.1 | 0.14 | 1.69
Cn1nc(-c2cccc(CNCCc3cccs3)c2)c2cnc(NC3CCCC3)nc21 | 5.58 | 5.16 | 5.1
CCOc1ccccc1CCNCC1CCN(CC2CCCCC2)CC1 | 1.97 | -2.9 | 2.88
CC(C)C[C@H](NC(=O)c1cc2ccccc2s1)C(=O)N[C@H]1CCN(Cc2ccc(OC3CCN(C)C3)c(Cl)c2)C1 (some centres undefined) | 1.48 | 2.37 | -0.19
Cc1cc(CNCCCCCCNCc2ccc(-c3ccccc3)cc2)ccc1O | 7.54 | 7.79 | 4.84
COc1cc2c(c(OC)c1[N+](=O)[O-])C=CC1(O2)N(C)c2ccc([N+](=O)[O-])cc2C1(C)C (centres undefined) | 4.19 | 0.99 | 1.36
CCNc1cc(C)nc(Nc2ccccc2)n1 | 15.2 | 5.92 | 3.47
Clc1ccc(Nc2nc3ccc(Cl)cc3nc2Nc2ccc(Cl)cc2)cc1 | 7.56 | 6.73 | 7.3
